Test results published in PMC5540273 (PLoS ONE, 2017).

How the values were obtained:
Settings in all cases: concentration: 1 μM, replicates: in singlicate; n = 1
AAK1 = tested on: AAK1
ABL1-nonphosphorylated = tested on: ABL1-nonphosphorylated
ABL1-phosphorylated = tested on: ABL1-phosphorylated
ABL2 = tested on: ABL2
ACVR1B = tested on: ACVR1B
ACVR1 = tested on: ACVR1
ACVR2A = tested on: ACVR2A
ACVR2B = tested on: ACVR2B
ACVRL1 = tested on: ACVRL1
ADCK3 = tested on: T1, ADCK3
T1 construct: gene CABC1

ADCK4 = tested on: ADCK4
AKT1 = tested on: AKT1
AKT2 = tested on: AKT2
AKT3 = tested on: AKT3
ALK = tested on: ALK
AMPK-alpha1 = tested on: T2, AMPK-alpha1
T2 construct: gene PRKAA1

AMPK-alpha2 = tested on: T3, AMPK-alpha2
T3 construct: gene PRKAA2

ANKK1 = tested on: ANKK1
ARK5 = tested on: T4, ARK5
T4 construct: gene NUAK1

ASK1 = tested on: T5, ASK1
T5 construct: gene MAP3K5
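Note: KINOMEscan kinase panel screen.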

Structure (SMILES) | %Inh (AAK1) | %Inh (ABL1-nonphosphorylated) | %Inh (ABL1-phosphorylated) | %Inh (ABL2) | %Inh (ACVR1B) | %Inh (ACVR1) | %Inh (ACVR2A) | %Inh (ACVR2B) | %Inh (ACVRL1) | %Inh (ADCK3) | %Inh (ADCK4) | %Inh (AKT1) | %Inh (AKT2) | %Inh (AKT3) | %Inh (ALK) | %Inh (AMPK-alpha1) | %Inh (AMPK-alpha2) | %Inh (ANKK1) | %Inh (ARK5) | %Inh (ASK1)
COc1cccc(C(=O)Nc2cccc(Oc3ccc4nc(NC(=O)C5CC5)cn4n3)c2)c1 | 27% | 100% | 99.7% | 96.3% | 0% | 0% | 1% | 18% | 8% | 10% | 39% | 19% | 0% | 3% | 0% | 23% | 0% | 0% | 0% | 7%
O=C(Nc1n[nH]c2nc(-c3ccc(O)cc3)ccc12)C1CC1 [SB-710363] | 38% | 88% | 74% | 0% | 0% | 74% | 55% | 50% | 1% | 0% | 0% | 0% | 0% | 61% | 0% | 0% | 0% | 0% | 0% | 18%
Cl.c1ccc(-c2ccc3c(Nc4ccc5[nH]ccc5c4)ccnc3c2)nc1 [GW440138] | 10% | 85% | 94.1% | 48% | 0% | 55% | 29% | 89% | 12% | 2% | 38% | 0% | 0% | 0% | 25% | 0% | 0% | 11% | 4% | 0%
O=C(Nc1cccc(-c2nn3ccccc3c2-c2ccnc(Nc3cccc(F)c3)n2)c1)c1c(F)ccc(F)c1Cl [GSK357952] | 0% | 26% | 0% | 25% | 0% | 1% | 16% | 13% | 18% | 16% | 0% | 0% | 9% | 0% | 0% | 20% | 21% | 2% | 0% | 1%
c1ccc(-c2cnc3nccnn23)cc1 [AH20685] | 0% | 0% | 0% | 5% | 0% | 17% | 0% | 0% | 0% | 0% | 17% | 0% | 0% | 0% | 20% | 0% | 0% | 0% | 0% | 0%
COc1cc(Nc2ncc3c(C)nc(-c4cc5ccccc5[nH]4)n3n2)cc(OC)c1OC [GW869516] | 0% | 32% | 24% | 21% | 8% | 0% | 9% | 24% | 0% | 22% | 3% | 8% | 0% | 0% | 0% | 89% | 61% | 0% | 0% | 0%
CCc1ccc(-c2ccc3c(c2)-c2c(cnn2C)S(=O)(=O)N3C)cc1 | 0% | 7% | 0% | 0% | 14% | 0% | 5% | 0% | 17% | 0% | 0% | 0% | 0% | 0% | 0% | 0% | 0% | 0% | 0% | 0%
COc1ccc(-c2coc3ccc(-c4nnc(SCc5ccc(OC)c(C(F)(F)F)c5)o4)cc23)cc1 | 2% | 13% | 0% | 24% | 7% | 28% | 0% | 0% | 26% | 21% | 10% | 4% | 0% | 0% | 0% | 31% | 0% | 38% | 0% | 17%
COc1cc(Nc2nccc(-c3c(-c4cccc(NC(=O)c5c(F)cccc5F)c4)nn4ncccc34)n2)cc(OC)c1OC [GSK327238] | 13% | 92.9% | 24% | 80% | 14% | 0% | 0% | 0% | 0% | 0% | 93.7% | 0% | 11% | 17% | 20% | 9% | 48% | 29% | 97.4% | 0%
